High-throughput results as filed in PubChem BioAssay.
An excerpt weighted towards active compounds, which were near 4.1% of everything screened.
CFTR F508del cor: F508del CFTR correction, initial screen, CFBE line, single point | CFBE cells, YFP halide quenching; stimulated with forskolin plus potentiator P3; % fluorescence drop versus neutral controls | activity (quench increase), % at 7.58 µM | hit rate 0.36% among 350,000 | AID 720511, 2013;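 active means mean added fluorescence quench of at least 8% versus neutral control, with both replicates also reaching 8%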;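 further: cells transiently co-express mutant CFTR-F508del with the halide-sensitive YFP; corrector assay measuring rescue of mutant channel to the surface after 24 h compound exposure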
NSD2 inh: NSD2 histone methyltransferase inhibitors, primary screen, biochemical, AlphaScreen, single concentration, set 2 | NSD2 peptide methylation, 120 min | inhibition, % at 12.5 µM | hit rate 0.54% among 310,000; in the data active means inhibition above about 50%
ALR inh: inhibitors of human ALR sulfhydryl oxidase, primary screen, biochemical, H2O2 detection, HRP-luminol luminescence, single point; FAD-linked sulfhydryl oxidase ALR (Homo sapiens), P55789; purified ALR, DTT oxidation; inhibition, % (test concentration not listed); hit rate 3.8% among 290,000; AID 485317, 2010;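 active means mean replicate inhibition above about 79%, with every replicate also reaching it, limit read from the data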
Target sequence (P55789 whole entry, looked up): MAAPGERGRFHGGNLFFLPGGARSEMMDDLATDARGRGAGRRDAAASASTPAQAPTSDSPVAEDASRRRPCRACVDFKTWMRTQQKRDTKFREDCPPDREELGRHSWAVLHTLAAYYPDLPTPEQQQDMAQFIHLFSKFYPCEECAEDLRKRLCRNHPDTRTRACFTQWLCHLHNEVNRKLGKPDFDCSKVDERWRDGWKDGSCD
Env fusion inh: inhibitors of HIV-1 Env-driven cell-cell fusion, primary screen, HeLa-JRFL effector, CEM21 target cells, luciferase | hit rate 1.1% among 360,000 | AID 651610, 2012 | inhibition, % at 12.3 µM;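 active means mean replicate inhibition score of at least 50 and every replicate individually at or above 50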;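 further: 0% = plate neutral controls and 100% = maraviroc near 300 nM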
Casp6 inh: human caspase-6 inhibitors, primary screen, biochemical, VEID-R110 fluorescence, single point, set 2. P55212. purified caspase-6, Z-VEID-R110 cleavage fluorescence. inhibition, % at 12.5 µM. hit rate 0.53% among 350,000. AID 686996, 2013;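 active means mean inhibition across replicates at least about 35%, with every replicate also reaching that limit, limit read from the data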;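 further: 0% = median of neutral control wells and 100% = no fluorescence left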
PglD inh: C. jejuni PglD acetyltransferase inhibitors, primary screen, biochemical, DTNB colorimetric, single point; purified PglD enzyme, DTNB colorimetric CoA detection; UDP-N-acetylbacillosamine N-acetyltransferase PglD (Campylobacter jejuni); hit rate 0.098% among 360,000; inhibition, % at 12.5 µM; in the data active means inhibition above about 16%, passing the limit was not always enough
* hit, by the source's call; u = inconclusive; x = not tested or not shown; [ ] = another dose, or the depositor's remark.

SMILES	CFTR F508del cor	NSD2 inh	ALR inh	Env fusion inh	Casp6 inh	PglD inh
O=[N+]([O-])c1cc([N+](=O)[O-])c2nonc2c1Nc1ccccc1O	-2	20	99*	22	-2	-4
CCOC(=O)/C=C(\C)Sc1cc(O)c2ccccc2c1O	2	x	x	11	94*	6
Cc1onc(-c2ccccc2)c1C(=O)Nc1ccc(Br)cc1Cl	4	-2	4	86*	1	-3
CCCCNc1cc(=O)oc2ccccc12	x	3	-11	4	x	x
Cc1ccc(S(=O)(=O)N[C@H]2CC[C@@H](CCn3cc(-c4cccc(F)c4)nn3)O[C@H]2CO)cc1	4	x	x	0[16.7 µM]	1	2
C=C1C(=O)[C@]23C[C@H]1CCC2[C@@]1(C)C(C[C@@H]3O)[C@](C)(C(=O)OC)CC[C@@H]1OC(C)=O (stereo not given in full)	-2	x	x	-200	2	-2
O=C(CN1C2=NCCN2c2ccccc21)C12CC3CC(CC(C3)C1)C2	x	2	98*	x	x	-4
Cc1noc(C)c1S(=O)(=O)Nc1ccc2c(c1)C(=O)N([C@@H](C)CO)C[C@H](C)[C@H](CN(C)C(=O)c1ccccc1)OCCCC[C@H](C)O2	0	x	x	-8[16.7 µM]	0	10
N#C/C(=N\Nc1ccc(Cl)cc1)C(N)=S	u	6	94*	-8	2	-5
O=C(O)c1cccc(N2C(=O)/C(=C/c3ccc(SCc4ccc(Cl)cc4)o3)SC2=S)c1	7	112*	x	-21	72*	x
CN1C=CC=C/C1=C1\SC(=S)N(CC(=O)O)C1=O	-1	-1	55	5	-17	x
CC(=O)N1CCN=C1SCc1ccccc1	-3	x	3	-411	-1	-1
CC1(C)Cc2ccccc2C(/C(=N\Nc2cccc(Cl)c2)C(N)=O)=N1	x	4	-14	82*	x	x
C[C@H](CO)N1C[C@H](C)[C@@H](CN(C)S(C)(=O)=O)Oc2ncc(C3=CCCCC3)cc2C1=O	1	x	x	7[16.7 µM]	x	x
Nc1c(/C=C2/C=CC(=O)C(O)=C2)c(=O)nc2sc(CC(=O)N3CCCCC3)nn12	-3	142*	99*	0	83*	0
Nc1ccc(NC(=O)c2ccco2)c(Cl)c1	-6	1	99*	-4	1	-3
COc1ccc(C(C)=O)cc1CC1(C)C(=O)Nc2ccc(-c3cccc(C(F)(F)F)c3)cc21 (stereo not given)	0	-4	x	79*	0	3
Cc1ccc2nc(NC(=O)C3CCN(S(=O)(=O)c4cccs4)CC3)sc2c1	x	x	-12	80*	x	0
Cc1ccccc1Nc1nc(N)[nH]c(=O)c1N=O	1	6	x	31	5	1
C[C@@H]1CN([C@H](C)CO)S(=O)(=O)c2ccc(C#Cc3ccccn3)cc2O[C@H]1CN(C)Cc1ccccc1	1	x	x	3[16.7 µM]	1	-2
CN(C)c1ccc(/C=C/C(=O)c2cccnc2)cc1	0	-4	99*	16	-2	-8
CN(C)C(=O)c1cccc(-c2ccc([C@H]3[C@H](CO)N4C(=O)CN(C(=O)C5CCCC5)C[C@@H]34)cc2)c1	1	x	x	x	0	x
Cc1ccc(-c2nc(CSc3nc4ccccc4c(=O)n3C)cs2)cc1	x	-1	98*	u	1	2
CCN(CC)S(=O)(=O)c1ccc(N2CCCC2)c(NC(=O)c2nn(C)c(=O)c3ccccc23)c1	-2	1	-27	x	1	1
OC[C@H]1[C@@H](c2ccccc2)C2(CN(CC3CC3)C2)N1Cc1nccs1	2	x	x	x	-3	x
COc1ccc(Cl)cc1NC(=O)CN(C)C(=O)Cc1ccc(-c2ccccc2)cc1	-8	6	6	x	-7	4
CO[C@H]1CN(C)C(=O)c2ccc(NC(=O)Cc3ccccc3)cc2OC[C@H](C)NC[C@@H]1C	-1	x	x	x	0	x
